Experimental data reported in PubChem BioAssay AID1159580 (chemical genetic matrix, 2015).
Among all 5,500 compounds or so, about 2,000 (36%) were called active. Another 18% or so got no clear call; they are omitted. Cut-off read from the data, not from the text of the source: active = normalized growth mostly below about 0.91 (no sharp cut-off); inconclusive = no clear call, values can overlap the other calls; inactive = mostly above about 0.92. Some of the results follow.

Assay: chemical genetic growth profiling, strain panel (AID 1159580);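 note: tested at 20 µM; growth read once vehicle control cultures reached saturation at 30 °C; 1 = growth at the plate median or of vehicle wells; lower values mean less growth of the strain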
Details: growth OD

Measured: normalized growth

Cc1cc(O)c(C=O)c2c1C(=O)Oc1c(COC(=O)/C=C/C(=O)O)c(O)c(C(=O)O)c(C)c1O2
inactive: S. cerevisiae deletion strains, locus YJR043C, strain POL32, hits give low values 0.954 | S. cerevisiae deletion strains, locus YJR066W, strain TOR1, hits give low values 0.931 | S. cerevisiae deletion strains, locus YJR075W, strain HOC1, hits give low values 0.962 | S. cerevisiae deletion strains, locus YKL009W, strain mrt4, hits give low values 0.974 | S. cerevisiae deletion strains, locus YKL068W, hits give low values 0.993 | S. cerevisiae deletion strains, locus YKL085W, strain MDH1 (second series), hits give low values 0.991 | S. cerevisiae deletion strains, locus YKL085W, strain MDH1, hits give low values 0.991 | S. cerevisiae deletion strains, locus YKL160W, strain elf1, hits give low values 0.992 | S. cerevisiae deletion strains, locus YKR001C, strain vps1, hits give low values 0.921 | S. cerevisiae deletion strains, locus YKR026C, strain gcn3, hits give low values 0.985 | S. cerevisiae deletion strains, locus YKR091W, strain srl3, hits give low values 1.01 | S. cerevisiae deletion strains, locus YLL026W, hits give low values 1.01 | S. cerevisiae deletion strains, locus YLL041C, strain sdh2, hits give low values 1 | S. cerevisiae deletion strains, locus YLR027C, strain aat2, hits give low values 0.982 | S. cerevisiae deletion strains, locus YLR039C, strain RIC1, hits give low values 0.933 | S. cerevisiae deletion strains, locus YLR058C, strain SHM2, hits give low values 0.937 | S. cerevisiae deletion strains, locus YLR102C, strain apc9, hits give low values 0.991 | S. cerevisiae deletion strains, locus YLR113W, strain HOG1, hits give low values 0.984 | S. cerevisiae deletion strains, locus YLR221C, strain rsa3, hits give low values 0.946 | S. cerevisiae deletion strains, locus YLR258W, strain gsy2, hits give low values 0.987 | S. cerevisiae deletion strains, locus YLR262C, strain YPT6 (second series), hits give low values 0.877 | S. cerevisiae deletion strains, locus YLR262C, strain YPT6, hits give low values 0.936 | S. cerevisiae deletion strains, locus YLR268W, strain sec22, hits give low values 0.924 | S. cerevisiae deletion strains, locus YLR320W, strain mms22, hits give low values 0.959 | S. cerevisiae deletion strains, locus YLR330W, strain CHS5, hits give low values 0.971 | S. cerevisiae deletion strains, locus YLR342W, strain FKS1 (second series), hits give low values 0.98 | S. cerevisiae deletion strains, locus YLR342W, strain FKS1, hits give low values 0.968 | S. cerevisiae deletion strains, locus YLR370C, strain arc18, hits give low values 0.967 | S. cerevisiae deletion strains, locus YLR371W, strain rom2, hits give low values 0.943 | S. cerevisiae deletion strains, locus YLR384C, strain iki3, hits give low values 0.996 | S. cerevisiae deletion strains, locus YLR418C, strain cdc73, hits give low values 0.883 | S. cerevisiae deletion strains, locus YML016C, strain PPZ1, hits give low values 0.957 | S. cerevisiae deletion strains, locus YML032C, strain rad52, hits give low values 1.01 | S. cerevisiae deletion strains, locus YML120C, strain ndi1, hits give low values 1 | S. cerevisiae deletion strains, locus YML124C, strain tub3, hits give low values 0.996 | S. cerevisiae deletion strains, locus YMR078C, strain ctf18, hits give low values 0.986 | S. cerevisiae deletion strains, locus YMR125W, strain sto1, hits give low values 1.08 | S. cerevisiae deletion strains, locus YMR129W, hits give low values 1.01 | S. cerevisiae deletion strains, locus YMR205C, strain PFK2, hits give low values 0.998 | S. cerevisiae deletion strains, locus YMR223W, strain ubp8, hits give low values 0.961 | S. cerevisiae deletion strains, locus YMR231W, strain pep5, hits give low values 0.94 | S. cerevisiae deletion strains, locus YMR307W, strain GAS1, hits give low values 0.72 | S. cerevisiae deletion strains, locus YNL067W, strain RPL9B, hits give low values 0.92 | S. cerevisiae deletion strains, locus YNL071W, strain lat1, hits give low values 1 | S. cerevisiae deletion strains, locus YNL183C, strain NPR1, hits give low values 0.931 | S. cerevisiae deletion strains, locus YNL233W, strain BNI4, hits give low values 0.967 | S. cerevisiae deletion strains, locus YNL248C, strain rpa49, hits give low values 1.01 | S. cerevisiae deletion strains, locus YNL250W, strain rad50, hits give low values 0.956 | S. cerevisiae deletion strains, locus YNL271C, strain bni1, hits give low values 0.954 | S. cerevisiae deletion strains, locus YNL298W, strain CLA4, hits give low values 0.966 | S. cerevisiae deletion strains, locus YNL307C, strain MCK1, hits give low values 0.98 | S. cerevisiae deletion strains, locus YNL322C, strain KRE1 (second series), hits give low values 1.04 | S. cerevisiae deletion strains, locus YNR049C, strain mso1, hits give low values 0.995 | S. cerevisiae deletion strains, locus YNR052C, strain pop2, hits give low values 0.963 | S. cerevisiae deletion strains, locus YOL012C, strain htz1 0.751 | S. cerevisiae deletion strains, locus YOL147C, strain pex11, hits give low values 0.994 | S. cerevisiae deletion strains, locus YOR001W, strain rrp6, hits give low values 0.961 | S. cerevisiae deletion strains, locus YOR061W, strain CKA2, hits give low values 0.95 | S. cerevisiae deletion strains, locus YOR069W, strain VPS5, hits give low values 0.976 | S. cerevisiae deletion strains, locus YOR070C, strain gyp1, hits give low values 0.988 | S. cerevisiae deletion strains, locus YOR080W, strain dia2, hits give low values 1.02 | S. cerevisiae deletion strains, locus YOR083W, strain WHI5, hits give low values 0.937 | S. cerevisiae deletion strains, locus YOR136W, strain idh2, hits give low values 0.988 | S. cerevisiae deletion strains, locus YOR144C, strain elg1, hits give low values 0.993 | S. cerevisiae deletion strains, locus YOR184W, strain ser1, hits give low values 0.946 | S. cerevisiae deletion strains, locus YOR231W, strain MKK1, hits give low values 0.953 | S. cerevisiae deletion strains, locus YOR265W, strain rbl2, hits give low values 0.964 | S. cerevisiae deletion strains, locus YOR290C, strain snf2, hits give low values 0.869 | S. cerevisiae deletion strains, locus YOR316C, strain cot1, hits give low values 0.989 | S. cerevisiae deletion strains, locus YPL078C, strain atp4, hits give low values 0.925 | S. cerevisiae deletion strains, locus YPL106C, strain sse1, hits give low values 0.942 | S. cerevisiae deletion strains, locus YPL240C, strain hsp82, hits give low values 1.01 | S. cerevisiae deletion strains, locus YPL256C, strain CLN2, hits give low values 1.01 | S. cerevisiae deletion strains, locus YPR119W, strain clb2, hits give low values 0.991 | S. cerevisiae deletion strains, locus YPR141C, strain kar3, hits give low values 0.96 | S. cerevisiae deletion strains, locus YPR163C, strain tif3, hits give low values 0.987 | S. cerevisiae deletion strains, locus YPR167C, strain met16, hits give low values 0.998 | S. cerevisiae deletion strains, strain wtn01, hits give low values 0.945
active: S. cerevisiae deletion strains, locus YLL001W, strain dnm1, hits give low values 0.888 | S. cerevisiae deletion strains, locus YLR357W, strain rsc2, hits give low values 0.841 | S. cerevisiae deletion strains, locus YMR058W, strain fet3, hits give low values 0.311 | S. cerevisiae deletion strains, locus YNL209W, strain ssb2, hits give low values 0.804 | S. cerevisiae deletion strains, locus YOR106W, strain vam3, hits give low values 0.709 | S. cerevisiae deletion strains, locus YOR270C, strain vph1, hits give low values 0.503 | S. cerevisiae deletion strains, locus YPL051W, strain arl3, hits give low values 0.831 | S. cerevisiae strains, strain wild type, hits give low values 0.874
